The record followed here is a collection of fitness landscapes (doi:10.1016/j.celrep.2020.107928).

B1: Caulobacter ParB omega fusion; a variant is named by its letters at X, in order, B8GW30 (parent)
chain: MESVVVGEPGMSEGRRGLGRGLSALLGEVDAAPAQAPGEQLGGSREAPIEILQRNPDQPRRTFREEDLEDLSNSIREKGVLQPILVRPSPDTAGEYQIVAGERAWRAAQRAGLKTVPIMVRELDDLAVLEIGIIENVQRADLNVLEEALSYKVLMEKFERTQENIAQTIGKSXSHVANXMRLLXLPDEVQSYLVSGELTAXHARAIAAAADPVALAKQIIEGGLSVRETEALARKAPNLSAGKSKGGRPPRVKDTDTQALESDLSSVLGLDVSIDHRGSTGTLTITYATLEQLDDLCNRLTRGI

The full ranking holds about 81,000 sequences; the median of “one-hybrid fitness for binding NBS DNA” is about -0.1, and the highest 2% start at about 0.36. For the sample, the highest values were picked, then their nearest neighbours and some sequences at random.

Variants of B1 are the subject of the test. Nature of the test: one-hybrid fitness for binding NBS DNA (the Noc-binding site; scaled: cognate 1, non-cognate 0); higher = stronger binding. The note with it: with NBS DNA site. The essentials: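 Values were rescaled so that cognate is 1 and non-cognate is 0. Each is a fitness, the log change in a variant's read ratio to wild type from Illumina reads of plasmids before and after selection, with three replicate libraries pooled and variants under 10 reads dropped. Selection of the Caulobacter ParB libraries, four specificity codons randomised, used E. coli USO with a HIS3 reporter, site 19 bp from the promoter, on M9-minus-histidine with 0.1 mM IPTG and 5 mM 3-AT for 48 hours at 37°C.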
Turning to PAEC, the “one-hybrid fitness for binding NBS DNA” value is at most 0.2.

As for TFLC, the “one-hybrid fitness for binding NBS DNA” value is at most 0.2. For RTRD the value was at most 0.2; for RCWR, 0.405.

In the case of RTER, the “one-hybrid fitness for binding NBS DNA” value came to 0.262. For RSWR the value was 0.27; for RTGH, 0.271. For RTRR the value was 0.818. For RTGR the value was 0.622; for RTIR, 0.354. As for RPWR, the “one-hybrid fitness for binding NBS DNA” value was at most 0.2.

Take RTPR: the “one-hybrid fitness for binding NBS DNA” value stood at 0.208. For RTYR the value was 0.522. The value for RTGP was at most 0.2; that for WHGR was at most 0.2. For SVYC, the “one-hybrid fitness for binding NBS DNA” value was at most 0.2. Consider DNYS, for which the “one-hybrid fitness for binding NBS DNA” value was at most 0.2. As for AQDG, the “one-hybrid fitness for binding NBS DNA” value was at most 0.2. For RTCD, the “one-hybrid fitness for binding NBS DNA” value was at most 0.2.

As to RTNR, the “one-hybrid fitness for binding NBS DNA” value came to 0.744. With RTSF, the “one-hybrid fitness for binding NBS DNA” value is at most 0.2. Take RTNP: the “one-hybrid fitness for binding NBS DNA” value was at most 0.2. The value for RTHG was at most 0.2.

On to RTSR, for which the “one-hybrid fitness for binding NBS DNA” value was determined as 0.576. On to RTSC, for which the “one-hybrid fitness for binding NBS DNA” value was at most 0.2. RTCR: the “one-hybrid fitness for binding NBS DNA” value stood at 0.53. With RTHM, the “one-hybrid fitness for binding NBS DNA” value was at most 0.2. On to RTDR, for which the “one-hybrid fitness for binding NBS DNA” value turned out to be 0.282. The value for RTHR was 0.631. For RTCN the value was at most 0.2. For MTRH the value was at most 0.2; for GPMF, at most 0.2. Consider VYNT, for which the “one-hybrid fitness for binding NBS DNA” value was at most 0.2. As to NQFD, the “one-hybrid fitness for binding NBS DNA” value was at most 0.2.

In the case of GLEG, the “one-hybrid fitness for binding NBS DNA” value was at most 0.2. As for DQKV, the “one-hybrid fitness for binding NBS DNA” value is at most 0.2. The value for ATVV was at most 0.2. In the case of THMM, the “one-hybrid fitness for binding NBS DNA” value is at most 0.2.

Turning to RTWP, the “one-hybrid fitness for binding NBS DNA” value is at most 0.2. Take RTLH: the “one-hybrid fitness for binding NBS DNA” value was at most 0.2.

Consider RTWD, for which the “one-hybrid fitness for binding NBS DNA” value was at most 0.2. For RTLQ the value was at most 0.2; for RTQR, 0.575; for RTQN, at most 0.2. For RTLR the value was 0.461; for RTWR, 0.404. Take RTQP: the “one-hybrid fitness for binding NBS DNA” value was at most 0.2.

For the variant QGED, the “one-hybrid fitness for binding NBS DNA” value was at most 0.2. For DAQE the value was at most 0.2; for GQLV, at most 0.2. As for RKAT, the “one-hybrid fitness for binding NBS DNA” value turned out to be 0.643. The value for RKFH was 0.212; that for RKFT was 0.437; that for RKAK was at most 0.2.

In the case of RCFT, the “one-hybrid fitness for binding NBS DNA” value was found to be 0.423.

Take RPFT: the “one-hybrid fitness for binding NBS DNA” value is at most 0.2. The value for RKFD was at most 0.2. Turning to RKAG, the “one-hybrid fitness for binding NBS DNA” value was at most 0.2. As for RSFT, the “one-hybrid fitness for binding NBS DNA” value was at most 0.2.

On to ALQE, for which the “one-hybrid fitness for binding NBS DNA” value is at most 0.2. On to NTTI, for which the “one-hybrid fitness for binding NBS DNA” value is at most 0.2.

As for VKDD, the “one-hybrid fitness for binding NBS DNA” value is at most 0.2. As to SFVF, the “one-hybrid fitness for binding NBS DNA” value is at most 0.2. As to WRVA, the “one-hybrid fitness for binding NBS DNA” value was at most 0.2. The value for QRIF was at most 0.2; that for QSIR was 0.336.

On to QKPR, for which the “one-hybrid fitness for binding NBS DNA” value was 0.271. For QRIR, the “one-hybrid fitness for binding NBS DNA” value was 0.686. Consider QRPN, for which the “one-hybrid fitness for binding NBS DNA” value is at most 0.2.

On to QKIR, for which the “one-hybrid fitness for binding NBS DNA” value came out at 0.37. As for QCIR, the “one-hybrid fitness for binding NBS DNA” value came to 0.476.

Consider QRPR, for which the “one-hybrid fitness for binding NBS DNA” value is 0.543. The value for QPIR was at most 0.2; that for QKIH was at most 0.2; that for QRID was at most 0.2. HKRE: the “one-hybrid fitness for binding NBS DNA” value is at most 0.2.

As for TTVD, the “one-hybrid fitness for binding NBS DNA” value was at most 0.2. In the case of RYII, the “one-hybrid fitness for binding NBS DNA” value is at most 0.2. The value for YVSR was at most 0.2. In the case of VVAC, the “one-hybrid fitness for binding NBS DNA” value is at most 0.2. For CQVS the value was at most 0.2; for GESL, at most 0.2; for PASE, at most 0.2.

As for TQWR, the “one-hybrid fitness for binding NBS DNA” value was at most 0.2. In the case of YKER, the “one-hybrid fitness for binding NBS DNA” value was at most 0.2. In the case of SGPG, the “one-hybrid fitness for binding NBS DNA” value was at most 0.2.

Take RKES: the “one-hybrid fitness for binding NBS DNA” value was 0.434. As to RKEN, the “one-hybrid fitness for binding NBS DNA” value is at most 0.2.

As to RKEC, the “one-hybrid fitness for binding NBS DNA” value is at most 0.2. As to RKEP, the “one-hybrid fitness for binding NBS DNA” value is at most 0.2.

Take RSER: the “one-hybrid fitness for binding NBS DNA” value was at most 0.2. In the case of RKER, the “one-hybrid fitness for binding NBS DNA” value was determined as 0.475. For RSET the value was at most 0.2. RKET: the “one-hybrid fitness for binding NBS DNA” value amounted to 0.528. In the case of RKED, the “one-hybrid fitness for binding NBS DNA” value is at most 0.2.

On to TPNM, for which the “one-hybrid fitness for binding NBS DNA” value is at most 0.2.

As to GAKV, the “one-hybrid fitness for binding NBS DNA” value was at most 0.2. For PFSN the value was at most 0.2; for GRHM, at most 0.2. The value for ESQL was at most 0.2. For SDYT the value was at most 0.2; for TGQV, at most 0.2; for AFRG, at most 0.2.

Turning to AFCR, the “one-hybrid fitness for binding NBS DNA” value was at most 0.2. The value for QMKD was 0.313. The value for QMVS was 0.282; that for QMVQ was 0.283; that for QMKH was 0.559.

Turning to QMKN, the “one-hybrid fitness for binding NBS DNA” value was determined as 0.4.

On to QMKP, for which the “one-hybrid fitness for binding NBS DNA” value is 0.277.

Regarding QMKF, the “one-hybrid fitness for binding NBS DNA” value amounted to 0.3. Regarding QMKI, the “one-hybrid fitness for binding NBS DNA” value is 0.322.

In the case of QMKQ, the “one-hybrid fitness for binding NBS DNA” value amounted to 0.417.

For QMKE, the “one-hybrid fitness for binding NBS DNA” value was determined as 0.215.

As for QMKS, the “one-hybrid fitness for binding NBS DNA” value was 0.668. In the case of QMQQ, the “one-hybrid fitness for binding NBS DNA” value is at most 0.2. As to TPAD, the “one-hybrid fitness for binding NBS DNA” value is at most 0.2. The value for RQKV was 0.237; that for CAYF was at most 0.2. The value for LIRD was at most 0.2; that for PIRV was at most 0.2; that for QTDM was at most 0.2. The value for QHDM was at most 0.2. QTRM: the “one-hybrid fitness for binding NBS DNA” value was 0.562.

As to QTYM, the “one-hybrid fitness for binding NBS DNA” value was at most 0.2. For QKRM the value was 0.4. Regarding QKYM, the “one-hybrid fitness for binding NBS DNA” value is at most 0.2.

As for QHRM, the “one-hybrid fitness for binding NBS DNA” value came out at 0.379.

As to QHQM, the “one-hybrid fitness for binding NBS DNA” value was at most 0.2. For QCRM the value was 0.505; for QKDM, at most 0.2. Regarding QCYM, the “one-hybrid fitness for binding NBS DNA” value was at most 0.2. Turning to QPRM, the “one-hybrid fitness for binding NBS DNA” value was at most 0.2. For IVMP, the “one-hybrid fitness for binding NBS DNA” value was at most 0.2. Turning to STQT, the “one-hybrid fitness for binding NBS DNA” value is at most 0.2. For NHEL the value was at most 0.2; for TDNM, at most 0.2; for IHYS, at most 0.2. Regarding RIDA, the “one-hybrid fitness for binding NBS DNA” value was at most 0.2. For LSVV the value was at most 0.2; for TPRN, at most 0.2; for NHPC, at most 0.2. For LYSC, the “one-hybrid fitness for binding NBS DNA” value was at most 0.2.

As for GAPG, the “one-hybrid fitness for binding NBS DNA” value was at most 0.2. For PSHR the value was at most 0.2; for RVAG, at most 0.2; for YGRN, at most 0.2.

With AHAS, the “one-hybrid fitness for binding NBS DNA” value is at most 0.2. Turning to QSRM, the “one-hybrid fitness for binding NBS DNA” value came to 0.402. As for QMRM, the “one-hybrid fitness for binding NBS DNA” value is 0.45. On to QRYM, for which the “one-hybrid fitness for binding NBS DNA” value was determined as 0.353.

As to QMYM, the “one-hybrid fitness for binding NBS DNA” value is at most 0.2.

As for QMDM, the “one-hybrid fitness for binding NBS DNA” value was at most 0.2.

With QRRM, the “one-hybrid fitness for binding NBS DNA” value was 0.589. The value for QSYM was at most 0.2. In the case of QRWM, the “one-hybrid fitness for binding NBS DNA” value came to 0.254. For QSDM the value was at most 0.2.
